Among the data in PubChem BioAssay (NCI) are growth values, retold here.

Some test systems named below: NCI-H23 lung; NCI-H322M lung; HOP-62 NSCLC; NCI-H460 lung; NCI-H522 lung; A549/ATCC NSCLC; 786-0 renal; COLO 205 colon; DU-145 prostate; K-562 leukemia; MALME-3M melanoma; MDA-MB-231 breast; RXF 393 renal; SF-268 CNS; SF-295 CNS; SF-539 CNS; UACC-257 melanoma; M14 melanoma; NCI-H226 lung; HCT-15 colon.
Assay in all cases: NCI-60 one-dose screen, 48 h (100 = growth as untreated, 0 = no growth, -100 = all killed)
Holding throughout (settings): 10 µM unless noted

About 83,000 compounds went through this panel and 20% of them were active in at least one assay; those are over-represented in the sample as a whole.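 Activity criterion: percent growth below 10, measured after cells in 96-well plates were exposed to a single compound concentration for 48 hours.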 Unmarked numbers belong to inactive results. Active and inactive are the calls of the source.

For `O=C1c2ccccc2C(=O)c2c1cccc2-n1nnc2ccccc21`, the growth with NCI-H23 lung is 106%; in the test on NCI-H322M lung, 118%; in the test on HOP-62 NSCLC, 101%; in the test on NCI-H460 lung, 111%; in the test on NCI-H522 lung, 86%; with A549/ATCC NSCLC, 116%. Further, the growth was 106% with 786-0 renal; 116% in the test with COLO 205 colon; 108% in the test with DU-145 prostate; 95.6% with K-562 leukemia; 132% in the test with MALME-3M melanoma; 125% in the test with MDA-MB-231 breast. The growth was 111% in the test on RXF 393 renal; 103% in the test on SF-268 CNS; 120% with SF-295 CNS; 112% with SF-539 CNS; 127% in the test with UACC-257 melanoma; 127% with M14 melanoma.

In the case of `C[n+]1ccc(C#N)c2ccccc21`, the growth in the test with NCI-H23 lung is 94.7%; with NCI-H226 lung, 93.3%; in the test on HOP-62 NSCLC it was 94.4%; in the test with NCI-H460 lung, 109%; in the test with NCI-H522 lung it was 68.2%; in the test on A549/ATCC NSCLC it was 106%. The growth was 90.2% in the test with 786-0 renal; 48.8% with COLO 205 colon; 91.8% with DU-145 prostate; 84.8% in the test with K-562 leukemia; 26.7% in the test with MALME-3M melanoma; 101% in the test with MDA-MB-231 breast. The growth was 78.8% with RXF 393 renal; 92% in the test on SF-268 CNS; 99.5% in the test on SF-539 CNS; 110% in the test on UACC-257 melanoma; 98.6% in the test on M14 melanoma; 88.4% in the test on HCT-15 colon.

Take `Cc1cc(C)n(C(=O)c2nn(-c3ccc(Cl)cc3)cc2O)n1`: the growth with NCI-H23 lung is 9.42% (active); in the test on NCI-H226 lung, 44.9%; in the test on HOP-62 NSCLC it was 47.8%; in the test on NCI-H460 lung it was 5.55% (active); in the test on NCI-H522 lung, 59.6%; in the test with A549/ATCC NSCLC, 11.6%. In addition, the growth in the test on 786-0 renal was 95.7%; in the test on COLO 205 colon, 106%; in the test on DU-145 prostate it was 30%; with K-562 leukemia, 6.26% (active); with MALME-3M melanoma, 117%; in the test on MDA-MB-231 breast, 77.4%. Moreover, the growth in the test on RXF 393 renal is 39.1%; with SF-268 CNS it was 39.9%; in the test on SF-295 CNS it was -4.15% (active); in the test with SF-539 CNS, 39.1%; in the test on UACC-257 melanoma, 82.5%; in the test on M14 melanoma, 45.7%. The growth in the test with HCT-15 colon was 50.2%.

For the compound `O=[N+]([O-])c1cnc(Sc2ccncn2)c([N+](=O)[O-])c1`, the growth with NCI-H23 lung is 103%; in the test with NCI-H226 lung it was 99.6%; with HOP-62 NSCLC, 99.3%; in the test with NCI-H460 lung, 100%; with NCI-H522 lung, -83.1% (active); in the test with A549/ATCC NSCLC it was 97.6%. The growth with 786-0 renal was 106%; in the test on COLO 205 colon it was -11.8% (active); in the test on DU-145 prostate, 109%; with K-562 leukemia, -46.9% (active); with MALME-3M melanoma, -53% (active); in the test with MDA-MB-231 breast it was 91.1%. The growth in the test on RXF 393 renal was 94.3%; with SF-268 CNS it was 101%; in the test on SF-539 CNS it was 97.7%; in the test on UACC-257 melanoma, -9.5% (active); in the test on M14 melanoma, 97.2%; in the test on HCT-15 colon it was 0.0905% (active).

Turning to `C[C@]12CC[C@@H]3c4ccc(O)c([N+](=O)[O-])c4CC[C@H]3[C@@H]1CC[C@@H]2NS(=O)(=O)c1ccc(C(F)(F)F)cc1`, the growth in the test with NCI-H23 lung was 28%; with NCI-H226 lung it was 53.7%; in the test on HOP-62 NSCLC, 56.2%; in the test on NCI-H460 lung, 10.5%; in the test on NCI-H522 lung it was -67.8% (active); in the test with A549/ATCC NSCLC it was 19.5%. Also, the growth was 43% in the test with 786-0 renal; 98% with COLO 205 colon; 47.4% with DU-145 prostate; 6.98% (active) in the test with K-562 leukemia; 31% in the test with MALME-3M melanoma; -9.58% (active) with MDA-MB-231 breast. For the same compound, the growth was -1.18% (active) in the test on RXF 393 renal; 36% in the test on SF-268 CNS; 18.7% in the test on SF-295 CNS; 62.4% in the test with SF-539 CNS; 44% in the test with UACC-257 melanoma; 34.2% in the test with M14 melanoma. In addition, the growth in the test with HCT-15 colon was 18%.

Take `COc1ccc(C(=O)C(C)Br)cc1OC` (stereo not given): the growth is 90.7% with NCI-H23 lung; 96.1% with NCI-H226 lung; 106% in the test with HOP-62 NSCLC; 103% in the test on NCI-H460 lung; -10.4% (active) in the test on NCI-H522 lung; 95.5% in the test on 786-0 renal. Moreover, the growth was 23.3% with COLO 205 colon; 107% with DU-145 prostate; 59.2% with K-562 leukemia; 97.2% in the test with MALME-3M melanoma; 90% in the test on MDA-MB-231 breast; 102% with RXF 393 renal. Moreover, the growth in the test with SF-268 CNS is 90.9%; in the test with SF-295 CNS, 102%; in the test with SF-539 CNS it was 92.9%; in the test on UACC-257 melanoma, 80.1%; in the test on M14 melanoma, 97.5%; with HCT-15 colon, 46.4%.

As to `O=C(COC(=O)[C@H](C[Se][Se]C[C@H](NC(=O)c1ccc(Br)cc1F)C(=O)OCC(=O)c1ccc(F)cc1)NC(=O)c1ccc(Br)cc1F)c1ccc(F)cc1`, the growth was -37.3% (active) with NCI-H23 lung; -23.2% (active) in the test with NCI-H322M lung; -6.31% (active) with HOP-62 NSCLC; -35.6% (active) with NCI-H460 lung; -85.2% (active) with NCI-H522 lung; -41.2% (active) in the test with A549/ATCC NSCLC. In addition, the growth in the test with 786-0 renal is -94.6% (active); in the test on DU-145 prostate, -100% (active); with K-562 leukemia it was -1.8% (active); in the test on MALME-3M melanoma, -64.4% (active); with MDA-MB-231 breast, -82.2% (active); in the test on RXF 393 renal, -99.3% (active). Also, the growth was -74.1% (active) with SF-268 CNS; -65.8% (active) with SF-295 CNS; -98.5% (active) with SF-539 CNS; -50.2% (active) with UACC-257 melanoma; -64.6% (active) with M14 melanoma; -42.6% (active) in the test with HCT-15 colon.

For the compound `CN=C(NC)N/N=C(C)\C=N\NC(=NC)NC`, the growth in the test on NCI-H23 lung was 104%; in the test with NCI-H322M lung, 107%; with HOP-62 NSCLC, 100%; with NCI-H460 lung, 104%; with NCI-H522 lung, 102%; in the test with A549/ATCC NSCLC, 100%. Further, the growth with 786-0 renal is 102%; with COLO 205 colon it was 102%; with DU-145 prostate, 109%; in the test on MALME-3M melanoma it was 105%; with MDA-MB-231 breast, 97.8%; with SF-268 CNS it was 99.5%. Besides, the growth in the test with SF-295 CNS was 96.5%; in the test with SF-539 CNS, 99.1%; in the test on UACC-257 melanoma it was 100%; with M14 melanoma, 101%; in the test with HCT-15 colon, 101%.
